From PubChem BioAssay (EPA / NIEHS)
Results filed as inconclusive are left out. The source made the active and inactive calls. Rule for the calls: active = hit-call score of the fitted dose curve at least 0.9, where 1 is the maximum; inconclusive = response in the unintended direction; inactive = score below 0.9.

Legend:
[1] = TOX21_p53_BLA_p2_viability: Viability Assessment in the Tox21 HCT-116 p53 Agonism Beta-lactamase Assay, Phase 2 (AID 2283591);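 note: compound exposure lasted 16 h at 37 °C; actives lower the ATP signal meaning cytotoxicity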
Summary of the method: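 Cytotoxicity readout: CellTiter-Glo ATP luminescence, 30 min at room temperature, after the beta-lactamase read. Cells were HCT116 exposed 16 h at 37C to compounds pin-transferred at 217-fold dilution from DMSO stocks.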

[2] = target: Cellular tumor antigen p53 (Homo sapiens) (UniProt P04637); test: TOX21_p53_BLA_p2_ratio: Tox21 HCT-116 p53 Agonism Beta-lactamase Assay, Ratio, Phase 2 (AID 2283592)
Sequence of Cellular tumor antigen p53 (Homo sapiens) (P04637 whole entry, looked up): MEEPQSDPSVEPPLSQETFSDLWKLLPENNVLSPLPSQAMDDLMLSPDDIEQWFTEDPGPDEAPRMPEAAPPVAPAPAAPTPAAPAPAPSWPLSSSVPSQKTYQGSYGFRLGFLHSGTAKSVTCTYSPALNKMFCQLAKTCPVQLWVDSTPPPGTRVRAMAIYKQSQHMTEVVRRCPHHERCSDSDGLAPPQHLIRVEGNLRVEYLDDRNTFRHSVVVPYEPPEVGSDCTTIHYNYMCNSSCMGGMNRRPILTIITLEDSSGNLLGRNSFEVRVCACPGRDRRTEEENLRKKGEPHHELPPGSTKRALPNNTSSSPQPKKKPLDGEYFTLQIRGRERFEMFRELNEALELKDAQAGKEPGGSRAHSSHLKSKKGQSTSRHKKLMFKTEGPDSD
Summary of the method: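 Cleaved-to-uncleaved substrate ratio (460 vs 530 nm) measured in HCT116 cells with an inducible beta-lactamase reporter linked to p53 activity. Compounds incubated 16 h at 37C before 2 h room-temperature CCF4-AM loading.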

[3] = TOX21_p53_BLA_p4_viability: Viability Assessment in the Tox21 HCT-116 p53 Agonism Beta-lactamase Assay, Phase 4 (AID 2283597);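 note: hits lower the luminescence signal meaning cytotoxicity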
Summary of the method: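 Viability is taken as cellular ATP: after 16 h compound exposure of HCT116 cells and a 2 h room-temperature CCF4-AM substrate step, CellTiter-Glo reagent is added and luminescence is measured 30 min later.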

[4] = target: Cellular tumor antigen p53 (Homo sapiens) (UniProt P04637); test: TOX21_p53_BLA_p5_ratio: Tox21 HCT-116 p53 Agonism Beta-lactamase Assay, Ratio, Phase 5 (AID 2283599)
Summary of the method: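 Beta-lactamase reporter ratio (blue 460 nm over green 530 nm, 405 nm excitation) after 2 h CCF4-AM loading, in HCT-116 cells exposed 16 h at 37 C to compounds pinned at 217-fold dilution. Increases relative to DMSO baseline scored.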

[5] = TOX21_p53_BLA_p5_viability: Viability Assessment in the Tox21 HCT-116 p53 Agonism Beta-lactamase Assay, Phase 5 (AID 2283600)
Summary of the method: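 Viability is taken from cellular ATP content, measured by luciferase luminescence in the same wells after the beta-lactamase ratio read. Cells are seeded at 4000 per well and exposed to DMSO-dissolved compounds, diluted 217-fold, for 16 h.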

[6] = target: Cellular tumor antigen p53 (Homo sapiens) (UniProt P04637); test: TOX21_p53_BLA_p3_ratio: Tox21 HCT-116 p53 Agonism Beta-lactamase Assay, Ratio, Phase 3 (AID 2283596)
Summary of the method: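 Cells were seeded at 4000/well, rested 5 h at 37C, then dosed with DMSO compound solutions (217-fold dilution) for 16 h. CCF4-AM substrate was loaded for 2 h at room temperature, and the 460/530 nm emission ratio was fitted for gain of signal versus DMSO.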

[7] = target: Cellular tumor antigen p53 (Homo sapiens) (UniProt P04637); test: TOX21_p53_BLA_p4_ratio: Tox21 HCT-116 p53 Agonism Beta-lactamase Assay, Ratio, Phase 4 (AID 2283601)
Summary of the method: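 Signal is the blue/green (460nm/530nm) ratio of cleaved versus uncleaved CCF4-AM substrate, read after 2 h substrate loading. Cells were HCT116 carrying the p53-responsive beta-lactamase reporter, dosed 16 h at 37C, 5% CO2; CellTiter-Glo measured in parallel.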

Measured: outcome

CC[C@H]1NC(=O)[C@@H](NC(=O)c2ncccc2O)[C@@H](C)OC(=O)[C@H](c2ccccc2)NC(=O)[C@@H]2CC(=O)CCN2C(=O)[C@H](Cc2ccccc2)N(C)C(=O)[C@@H]2CCCN2C1=O
inactive: [1] | [2] | [3] | [4] | [5]

CN(CC1(C)CCCO1)S(=O)(=O)c1ccc(Cl)c(S(N)(=O)=O)c1 (stereo not given)
inactive: [1] | [2] | [6] | [5] | [7]

O=[N+]([O-])c1cccc(S(=O)(=O)NCCNS(=O)(=O)c2cccc([N+](=O)[O-])c2)c1
inactive: [1] | [2] | [6] | [5] | [7]

CN1CCC(CN2c3ccccc3Sc3ccccc32)C1 (stereo not given)
inactive: [1] | [2] | [3] | [4]

CO[C@H]1O[C@H](CO)[C@@H](O)[C@H](O)[C@H]1O
inactive: [1] | [2] | [3]

Cc1ccc(S(=O)(=O)NC2CCCCC2)cc1
inactive: [1] | [2] | [6] | [5]

Cc1cc2c(OCC(CNC(C)(C)C)OC(=O)c3ccccc3)cccc2[nH]1 (stereo not given)
inactive: [1] | [2] | [6] | [5]

O=S(=O)(O)CCN1CCN(CCO)CC1
inactive: [1] | [2] | [6] | [5] | [7]

O=C(O)c1ccc[n+]([O-])c1
inactive: [1] | [2] | [6] | [5] | [7]

CC[C@@H](C)[C@@H](N)C(=O)O
inactive: [1] | [2] | [3] | [4]

N[C@@H](C(=O)N[C@@H]1C(=O)N2C(C(=O)O)=C(Cl)CS[C@H]12)c1ccccc1
inactive: [1] | [2] | [6] | [5] | [7]

CCN(CC)CCNC(=O)c1cc(Cl)c(N)cc1OC
inactive: [1] | [2] | [6] | [5] | [7]

CCOC(=O)O[C@]1(C(=O)OCCl)CC[C@H]2[C@@H]3CCC4=CC(=O)C=C[C@]4(C)[C@H]3[C@@H](O)C[C@@]21C
inactive: [1] | [2] | [6] | [7]

CO/N=C(\C(=O)N[C@@H]1C(=O)N2C(C(=O)[O-])=C(C[n+]3cccc4c3CCC4)CS[C@H]12)c1csc(N)n1
inactive: [1] | [2] | [6] | [5] | [7]

O=C(Cn1ccnc1[N+](=O)[O-])NCc1ccccc1
inactive: [1] | [2] | [6] | [5]

O=C(c1ccccc1)c1ccc2n1CCC2C(=O)O (stereo not given)
inactive: [1] | [2] | [3]
